{
  "source": "the supplement of paper PMC12297408",
  "note": "Counter-ions that a name gives are not always drawn.",
  "data": [
    {"system": "Plasmodium falciparum NF54/iGP1_RE9H ulg8 stage V gametocytes", "experiment": "gametocyte viability (luciferase signal relative to DMSO control) (% of DMSO control); higher = less gametocytocidal activity, active = 50 or less", "conditions": "concentration: 1 µM; exposure time: 72 h", "protocol": "(§1)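 Synchronous P. falciparum NF54/iGP1_RE9H ulg8 mature stage V gametocytes (day 12) were exposed to Cayman Epigenetics Screening Library compounds at 10 µM or 1 µM for 72 h at 37 °C. Viability was read as RE9H luciferase bioluminescence, normalised to DMSO plate controls (100%); 50 µM methylene blue was the positive control.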", "values": [
      {"smiles": "CC(/C=C/C(=O)NO)=C\\[C@@H](C)C(=O)c1ccc(N(C)C)cc1", "note": "[Trichostatin A]", "gametocyte viability": "53.7 (inactive)"},
      {"smiles": "Cc1nn(C)cc1CN1CCC(c2ccc(C(=O)Nc3ccccc3N)cc2)CC1", "gametocyte viability": "86 (inactive)"},
      {"smiles": "CCCCN(Cc1ccc(C(=O)NO)cc1)C(=O)Nc1ccccc1", "note": "[Nexturastat A]", "gametocyte viability": "103 (inactive)"},
      {"smiles": "CN(C)c1ccc(C(=O)NCCCCCCC(=O)NO)cc1", "gametocyte viability": "83.7 (inactive)"},
      {"smiles": "Cc1ccc(NC2=CC(=O)c3sc(C)nc3C2=O)cc1", "note": "[Ryuvidine]", "gametocyte viability": "59.2 (inactive)"},
      {"smiles": "COc1cc2c(cc1NS(=O)(=O)c1ccc(Br)cc1C)n(C)c(=O)n2C", "gametocyte viability": "89 (inactive)"},
      {"smiles": "CCCc1cc2c(N3CCN(C4=NCC(C)(C)S4)CC3)ncnc2s1", "note": "[MI-2 (hydrochloride)]", "gametocyte viability": "80.6 (inactive)"},
      {"smiles": "COc1cc2c(cc1-c1c(C)noc1C)ncc1[nH]c(=O)n([C@H](C)c3ccccn3)c12", "gametocyte viability": "91.5 (inactive)"},
      {"smiles": "COc1cc(O)c2c(c1)oc(=O)c1c3cc(O)c(O)cc3oc21", "note": "[Wedelolactone]", "gametocyte viability": "89.6 (inactive)"},
      {"smiles": "Nc1nccc2c1ncn2C1C=C(CO)C(O)C1O", "note": "(stereo not given) [3-Deazaneplanocin A]", "gametocyte viability": "88.8 (inactive)"},
      {"smiles": "Nc1nc(=S)c2[nH]cnc2[nH]1", "note": "[6-Thioguanine]", "gametocyte viability": "90.1 (inactive)"},
      {"smiles": "C#Cc1cccc(Nc2ncnc3cc(OC)c(OCCCCCCC(=O)NO)cc23)c1", "gametocyte viability": "58.7 (inactive)"},
      {"smiles": "CC(C)Oc1ccc(-c2c[nH]cc2CN(C)CCN)cc1", "note": "[MS023 (hydrochloride)]", "gametocyte viability": "64.4 (inactive)"},
      {"smiles": "COc1cc2c(NC3CCN(C)CC3)nc(N3CCCN(C)CC3)nc2cc1OCCCN(C)C", "gametocyte viability": "89.8 (inactive)"},
      {"smiles": "Nc1ncn([C@H]2C[C@H](O)[C@@H](CO)O2)c(=O)n1", "note": "[Decitabine]", "gametocyte viability": "90.6 (inactive)"},
      {"smiles": "COc1cc(Br)c(Nc2nc(-c3c(C)nc4ncccn34)cs2)c(Br)c1", "gametocyte viability": "94.5 (inactive)"},
      {"smiles": "Nc1c(S(=O)(=O)c2ccccc2)c2nc3ccccc3nc2n1-c1ccc(F)cc1", "gametocyte viability": "66.8 (inactive)"},
      {"smiles": "NC(=O)[C@H](CCCN=C(N)CCl)NC(=O)c1ccccc1", "note": "[Cl-Amidine (hydrochloride)]", "gametocyte viability": "104 (inactive)"},
      {"smiles": "O=C(CCCCCCC(=O)NO)NO", "note": "[Suberohydroxamic Acid]", "gametocyte viability": "106 (inactive)"},
      {"smiles": "CS(=O)(=O)c1ccc(-c2cnc(NCc3ccco3)n3cnnc23)cc1", "gametocyte viability": "88.5 (inactive)"}
    ]},
    {"system": "Plasmodium falciparum NF54/iGP1_RE9H ulg8 stage V gametocytes", "experiment": "gametocyte viability (luciferase signal relative to DMSO control) (% of DMSO control); higher = less gametocytocidal activity, active = 50 or less", "conditions": "concentration: 10 µM; exposure time: 72 h", "protocol": "as §1", "values": [
      {"smiles": "CC(/C=C/C(=O)NO)=C\\[C@@H](C)C(=O)c1ccc(N(C)C)cc1", "note": "[Trichostatin A]", "gametocyte viability": "35.4 (active)"},
      {"smiles": "Cc1nn(C)cc1CN1CCC(c2ccc(C(=O)Nc3ccccc3N)cc2)CC1", "gametocyte viability": "90.2 (inactive)"},
      {"smiles": "CCCCN(Cc1ccc(C(=O)NO)cc1)C(=O)Nc1ccccc1", "note": "[Nexturastat A]", "gametocyte viability": "67.7 (inactive)"},
      {"smiles": "CN(C)c1ccc(C(=O)NCCCCCCC(=O)NO)cc1", "gametocyte viability": "50.5 (inactive)"},
      {"smiles": "Cc1ccc(NC2=CC(=O)c3sc(C)nc3C2=O)cc1", "note": "[Ryuvidine]", "gametocyte viability": "19.2 (active)"},
      {"smiles": "COc1cc2c(cc1NS(=O)(=O)c1ccc(Br)cc1C)n(C)c(=O)n2C", "gametocyte viability": "86.4 (inactive)"},
      {"smiles": "CCCc1cc2c(N3CCN(C4=NCC(C)(C)S4)CC3)ncnc2s1", "note": "[MI-2 (hydrochloride)]", "gametocyte viability": "63.3 (inactive)"},
      {"smiles": "COc1cc2c(cc1-c1c(C)noc1C)ncc1[nH]c(=O)n([C@H](C)c3ccccn3)c12", "gametocyte viability": "97.8 (inactive)"},
      {"smiles": "COc1cc(O)c2c(c1)oc(=O)c1c3cc(O)c(O)cc3oc21", "note": "[Wedelolactone]", "gametocyte viability": "81.5 (inactive)"},
      {"smiles": "Nc1nccc2c1ncn2C1C=C(CO)C(O)C1O", "note": "(stereo not given) [3-Deazaneplanocin A]", "gametocyte viability": "88.1 (inactive)"},
      {"smiles": "Nc1nc(=S)c2[nH]cnc2[nH]1", "note": "[6-Thioguanine]", "gametocyte viability": "94.6 (inactive)"},
      {"smiles": "C#Cc1cccc(Nc2ncnc3cc(OC)c(OCCCCCCC(=O)NO)cc23)c1", "gametocyte viability": "56.7 (inactive)"},
      {"smiles": "CC(C)Oc1ccc(-c2c[nH]cc2CN(C)CCN)cc1", "note": "[MS023 (hydrochloride)]", "gametocyte viability": "30.3 (active)"},
      {"smiles": "COc1cc2c(NC3CCN(C)CC3)nc(N3CCCN(C)CC3)nc2cc1OCCCN(C)C", "gametocyte viability": "84 (inactive)"},
      {"smiles": "Nc1ncn([C@H]2C[C@H](O)[C@@H](CO)O2)c(=O)n1", "note": "[Decitabine]", "gametocyte viability": "90 (inactive)"},
      {"smiles": "COc1cc(Br)c(Nc2nc(-c3c(C)nc4ncccn34)cs2)c(Br)c1", "gametocyte viability": "93.6 (inactive)"},
      {"smiles": "Nc1c(S(=O)(=O)c2ccccc2)c2nc3ccccc3nc2n1-c1ccc(F)cc1", "gametocyte viability": "56.6 (inactive)"},
      {"smiles": "NC(=O)[C@H](CCCN=C(N)CCl)NC(=O)c1ccccc1", "note": "[Cl-Amidine (hydrochloride)]", "gametocyte viability": "98.5 (inactive)"},
      {"smiles": "O=C(CCCCCCC(=O)NO)NO", "note": "[Suberohydroxamic Acid]", "gametocyte viability": "87.9 (inactive)"},
      {"smiles": "CS(=O)(=O)c1ccc(-c2cnc(NCc3ccco3)n3cnnc23)cc1", "gametocyte viability": "91.4 (inactive)"}
    ]}
  ]
}
